Data published in PubChem BioAssay (NCI).
The panel holds about 83,000 compounds, 20% with a hit somewhere; the sample as a whole holds those more often.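 Treatment: one concentration, 48 hours, 96-well format. Scoring: percent growth, with anything below 10 considered active.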 Values without a mark were called inactive. Activity calls are given as the source filed them.

Each compound was assayed on SK-OV-3 ovarian (assay: NCI-60 one-dose screen, 48 h (100 = growth as untreated, 0 = no growth, -100 = all killed)). Settings: 10 µM unless noted.
Protocol: Growth inhibition of the SK-OV-3 human tumor cell line is measured as a screen for anti-cancer activity. Cells are grown in 96 well plates and exposed to the test compound for 48 hours. Compounds are tested at a single concentration, which is 10^-5 M for most compounds. The reported endpoint is percent growth (GI% or GIPRCNT), where numbers from 0 - 100% represent growth inhibition, and numbers from -100% - 0 represent cell death. For example, a value of 40 represents 60% growth inhibition. A value of 0 means no net growth occurred over the course of the experiment. A value of -40 indicates 40% of cells at the beginning of the experiment died by the end of the experiment. A value of -100 means all cells are dead at the end of the experiment.
NCI-60 Human Tumor Cell Lines Screen was performed using the standard one-dose NCI protocol, which is described in more detail at https://dtp.cancer.gov/discovery_development/nci-60/default.htm.
Compounds with GIPRCNT values below 10 were considered active. Activity score was based on GIPRCNT using the following formula: […]
Score is 0 for GIPRCNT values of 100 or above, 50 for GIPRCNT values of 0, and 100 for GIPRCNT values of -100.

| Compound | growth |
| --- | --- |
| COc1cc2ncnc(-n3ncc4cc(NC(=O)Nc5ccccc5)ccc43)c2cc1OC | 3.75% (active) |
| CCCC[N+](C)(N)CCCC | 102% |
| Nc1nc2c(c3cnccc13)C(c1ccc(Cl)c(Cl)c1)Cc1cnccc1-2 (stereo not given) | 2.34% (active) |
| COc1ccc(/C=N/c2cc(C(C)(C)C)nn2-c2ccccc2)cc1 | 101% |
| CCCC(=O)Nc1ccccc1C(=O)O | 104% |
| CC(=O)Nc1nc(C)c(C(=O)N/N=C/c2cccs2)s1 | 87.7% |
| COC1NC(Cl)=C(C#N)C(C#N)(C#N)C1(C)C (stereo not given) | 113% |
| CC(CCN1CCN(CCC(C)CC(C)(C)C)C1CC(C)CC(C)(C)C)CC(C)(C)C (stereo not given) | 96.4% |
| CC(=O)/C(=C\c1c(-c2ccccc2)[nH]c2ccccc12)S(=O)(=O)c1ccccc1 | 19.3% |
| NCCCOc1cc2ccccc2cc1C(=O)Nc1ccc(Cl)cc1OC(=O)c1cc2ccccc2cc1OCCCN | -90.8% (active) |
| CN(C)CCOC(=O)C(C)(C)C | 112% |
| COc1ccc(CNCCCN2C(=O)c3ccc4c5c(ccc(c35)C2=O)C(=O)N(CCCNCc2ccc(OC)c(OC)c2OC)C4=O)c(OC)c1OC | -77.4% (active) |
| COc1cc(/C=C/C(=O)/C=C(/C=C/c2ccc(OC(C)=O)c(OC)c2)OB(F)F)ccc1OC(C)=O | 94.8% |
| Ic1ccc(SSc2ccc(I)cc2)cc1 | 113% |
| N=C(N)c1ccc(-c2ccc(-c3ccc(Cl)cc3)s2)s1 | -50.9% (active) |
| CCCNC(=O)Oc1ccc(/C(=C(/C)Cc2ccc(OC)cc2)c2ccc(OCCN3CCCCC3)cc2)cc1 | 90.2% |
| CCCCN(CCCC)c1ccc(C(=O)O)cc1 | 98.5% |
| CCCCCCCCCCCC(=O)OC(C)C(=O)Nc1ccccc1 (stereo not given) | 97.6% |
| O=C(Nc1cccc(Cn2c(=O)[nH]c3ccc(Oc4ncccn4)cc3c2=O)c1)c1cccc(F)c1 | 83% |
| COc1ccc2oc(=O)cc(CN3C(=O)S/C(=C\c4ccc(Cl)cc4)C3=O)c2c1 | 113% |

| Compound | growth |
| --- | --- |
| CC(=O)Nc1nc(C)c(C(=O)N/N=C/N2CCCCC2)s1 | 103% |
| CC1CCCCC[N+]12CCCC2 (stereo not given) | 98.1% |
| CNc1ccc(Nc2ccc(S(=O)(=O)O)cc2)c2c1C(=O)c1ccccc1C2=O | 117% |
| CC(C)CCCCCOC(=O)c1ccccc1SSc1ccccc1C(=O)OCCCCCC(C)C | 108% |
| CC(C)C(=O)c1ccc(Cl)s1 | 101% |
| CCOP1(=O)CC(C)=C(Cl)C(P(=O)(O)O)C1 (stereo not given) | 110% |
| C/C=C(/C)C(=O)OC1C=C(CO)C(=O)C(OC(=O)C(C)(O)C(C)Cl)C1C(C)C (stereo not given) | 35.8% |
| COc1cc(OC)c(NC(=O)n2ncc3cc(Nc4ncnc5ccccc45)ccc32)cc1Cl | 110% |
| COC(=O)c1cc(=O)nc(N/N=C/c2ccccc2O)s1 | 103% |
| COC(=O)/C=C1/CCCCC1(C)C(=O)OC (stereo not given) | 110% |
| Nc1nc2c(c3cnccc13)C(c1cccc(Br)c1)Cc1cnccc1-2 (stereo not given) | 30.8% |
| BrCCCOc1ccc(Oc2ccc(OCCCBr)cc2)cc1 | 123% |
| CCOC(=O)NC1=NCC(C)(C)S1 | 95.2% |
| CCC(C)(C)c1ccc(OCCCCCCN2CCN(c3ccc(C)c(Cl)c3)CC2)cc1 | 98% |
| COC(=O)CC(=O)C(=O)OC | 106% |
| CCCCCCCCCCCCCCCCC(=O)O.CCCCCCCCCCCCCCCCCC(=O)O.CCCCCCCCCCCCCCCCCC(=O)O.CCCCCCCCCCCCCCCCCC(=O)O.CCCCCCCCCCCCCCCCCC(=O)O.CO[CH-]OC12COC1CC(O)C1(C)C(O)C(OC(C)O)C3=C(C)C(OC(=O)C(O)C([NH-])c4ccccc4)CC(O)(C(OC(=O)c4ccccc4)C21)C3(C)C.[Cu+].[Zn].[Zn].[Zn].[Zn].[Zn] (stereo not given) | 39.4% |
| COc1ccc(OC)c(Cn2cc3c(c2)-c2oncc2CC3)c1 | 11.6% |
| COc1cccc(NC(=O)NCCNc2nccc(-c3c(-c4ccc(F)cc4)nc4sccn34)n2)c1 | 77.9% |
| CC(=O)c1cc(Nc2cc(C)nc(N)n2)cc(C(C)=O)c1 | 116% |
| O=C1C(Br)=CC2C1C1C3CCC3C2(Br)C12OCCO2 (stereo not given) | 32.1% |
